# Compound: Nc1ncnc2c1ncn2[C@@H]1O[C@H](COP(=O)(O)OP(=O)(O)OP(=O)(O)O)[C@@H](O)[C@H]1O [adenosine 5'-triphosphate]
# Test: log2 fold change of tryptic peptide abundance, ligand vs vehicle (limited proteolysis) (log2 ratio); higher = more trypsin-susceptible (destabilized)
# Conditions: ligand concentration: 5 mM; sample: E. coli desalted lysate; replicate design: treated before aliquoting
# Description: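 HT-PELSA: desalted E. coli K-12 BW25113 lysate (with 12 mM MgCl2) incubated with 5 mM ATP (pH 7) or water for 30 min at 25 C, then a 4 min trypsin pulse at 22 C. Peptides were quantified by DIA-MS (4 replicates). Value is the peptide log2 fold change (treated/control); negative = stabilized. Scale: negative = ligand-stabilized region.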
# 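Note: lysate desalted by size exclusion to strip endogenous ATP, peptide intensities built from DIA-NN precursor signals, and peptides missing any value discarded before comparison.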
row,Target,log2 fold change
1,"UniProt Q46927 (peptide sequence: QINPECR, peptide start residue: 95)",-2.51
2,"UniProt P23837 (peptide sequence: EITEQYEGK, peptide start residue: 451)",-1.72
3,"UniProt P77608 (peptide sequence: AAEQGEAIAPLR, peptide start residue: 16)",0.736
4,"UniProt P00350 (peptide sequence: RIDKEGVFHTEWLD, peptide start residue: 455)",-0.396
5,"UniProt P10423 (peptide sequence: KSWHNVTGSTVIAAHEGK, peptide start residue: 90)",-0.451
6,"UniProt P45541 (peptide sequence: TGMFTCGHQR, peptide start residue: 3)",-1.14
7,"UniProt P27848 (peptide sequence: GHALEAVAK, peptide start residue: 192)",0.631
8,"UniProt P76046 (peptide sequence: RLKNELNALVNR, peptide start residue: 3)",0.559
9,"UniProt P15977 (peptide sequence: RKLSATLESMFADDGVNK, peptide start residue: 661)",-0.78
10,"UniProt P25539 (peptide sequence: LADAPQFK, peptide start residue: 342)",-0.381
11,"UniProt P27278 (peptide sequence: TFMSISGAQIR, peptide start residue: 202)",-2.94
12,"UniProt P75863 (peptide sequence: WVGPQMTR, peptide start residue: 122)",-0.577
13,"UniProt P39829 (peptide sequence: SANPSPGNKK, peptide start residue: 364)",-0.412
14,"UniProt P0A7D4 (peptide sequence: EMKELEDR, peptide start residue: 83)",-1.78
15,"UniProt P30176 (peptide sequence: LVEHTENDAYWGDGGHGK, peptide start residue: 123)",-0.814
16,"UniProt P31802 (peptide sequence: GMSGLDTLNALRR, peptide start residue: 64)",0.209
17,"UniProt P16525 (peptide sequence: TTFEHIVTVESELPTAAR, peptide start residue: 122)",0.318
18,"UniProt P77756 (peptide sequence: HRAEIDVAR, peptide start residue: 39)",-2.3
19,"UniProt Q46868 (peptide sequence: QVHESMPK, peptide start residue: 13)",-0.305
20,"UniProt Q46856 (peptide sequence: IDAAIAATR, peptide start residue: 323)",-1.68

row,Target,log2 fold change
1,"UniProt P22525 (peptide sequence: AGVLALNIQR, peptide start residue: 356)",-0.343
2,"UniProt P0A8F8 (peptide sequence: AILYGDKITPSMAK, peptide start residue: 550)",-0.631
3,"UniProt P14377 (peptide sequence: LVALGHLAAGVAHEIR, peptide start residue: 242)",1.01
4,"UniProt P05041 (peptide sequence: APFSAFLR, peptide start residue: 239)",0.459
5,"UniProt P37671 (peptide sequence: SYWESHQHEIQPLTR, peptide start residue: 174)",-0.718
6,"UniProt P75682 (peptide sequence: AWRDGDVAK, peptide start residue: 229)",-1.32
7,"UniProt P17117 (peptide sequence: ESRPFILDYLHK, peptide start residue: 223)",1.13
8,"UniProt P0AFI5 (peptide sequence: YTHFADASR, peptide start residue: 264)",-0.35
9,"UniProt P27550 (peptide sequence: IAEAAVVGIPHNIK, peptide start residue: 542)",-2.61
10,"UniProt P23839 (peptide sequence: YLETYFRLPEQFR, peptide start residue: 31)",0.91
11,"UniProt P10121 (peptide sequence: KRGFFSWLGFGQK, peptide start residue: 6)",0.814
12,"UniProt P55135 (peptide sequence: RLSDSPER, peptide start residue: 69)",-0.744
13,"UniProt P24193 (peptide sequence: AVVTSMAETAR, peptide start residue: 111)",-1.88
14,"UniProt P00968 (peptide sequence: AQLGSNSTMKKHGR, peptide start residue: 931)",0.849
15,"UniProt P76440 (peptide sequence: EELDEFPASEKEFTSAR, peptide start residue: 286)",0.874
16,"UniProt P0AFU4 (peptide sequence: LMTASWPGNVR, peptide start residue: 344)",-1.31
17,"UniProt P24202 (peptide sequence: LKSRPDAVDLDPK, peptide start residue: 114)",0.712
18,"UniProt P26646 (peptide sequence: ESTHEYLK, peptide start residue: 181)",0.217
19,"UniProt P0ADZ7 (peptide sequence: DFVAAVLPK, peptide start residue: 96)",-0.282

# Reference: the supplement of paper PMC12819154, “High-throughput peptide-centric local stability assay extends protein–ligand identification to membrane proteins, tissues and bacteria” (Nature Structural & Molecular Biology, 2025)
